Test results as given in PubChem BioAssay (NCATS).
Where “and” joins values, the source holds several entries; their conditions need not be identical. Equal entries are not always repeated. Records with an inconclusive call do not appear. Entries that show only a call come without a potency. Calls of active or inactive are those of the source. Unless noted, calls follow the shape of the dose curve; as a rule, active = well fitted curve in the direction sought with a large enough effect; inconclusive = small, poorly fitted or top-dose-only effect, or another doubt; inactive = no such curve, though single readings can be large; an effect the other way counts as inactive or inconclusive.

Tests used:
[1] = qHTS of Nrf2 Activators: LOPAC Validation (AID 624149)
How it was run: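 AREc32_Fluc cells, 1000/well in OPTI-MEM with 5% FBS, grown overnight, then exposed to compounds for 24 hr at 37 deg C, 5% CO2. ARE-driven firefly luciferase read by Steady-Glo luminescence after 30 min at RT.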

[2] = qHTS assay for small molecule agonists of the antioxidant response element (ARE) signaling pathway (AID 651741; active = well fitted activation curve with a large enough effect in the signal ratio; the % refers to the signal ratio)
How it was run: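 Quantitative HTS in HepG2 cells stably expressing an ARE-beta-lactamase reporter; 16 h compound exposure at 37 C, followed by 2 h room-temperature incubation with LiveBLAzer B/G FRET substrate and fluorescence measurement.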

[3] = qHTS assay for small molecule activators of the p53 signaling pathway (AID 651743; active = well fitted activation curve with a large enough effect in the signal ratio, not every such curve was filed as active; the % refers to the signal ratio); details: HCT-116 p53RE-bla, beta-lactamase FRET ratio, 16 h; activation: stronger effect = higher value
How it was run: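 Read-out is fluorescence intensity from the LiveBLAzer B/G FRET substrate, added for 2 hours at room temperature after HCT-116 p53RE-bla cells had been incubated with compounds for 16 hours at 37 C.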

[4] = qHTS assay for small molecule activators of the nuclear factor-kappa B (NF-kB) signaling pathway (AID 651749; active = well fitted activation curve with a large enough effect in the signal ratio; the % refers to the signal ratio); details: NF-kB-bla ME-180 cells, beta-lactamase FRET ratio, 16 h; stronger effect = higher value
How it was run: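 Readout: beta-lactamase reporter driven by an NF-kB response element, detected fluorescently as loss of FRET. Cells were the ME-180 line, treated 16 hr at 37C with pin-transferred compound.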

[5] = qHTS assay for small molecule disruptors of the mitochondrial membrane potential - 1 hr assay (AID 651754; calls by dose curve; also: nearly all actives have a fitted effect of over 35% in size)
How it was run: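 HepG2 cells, attached overnight, were exposed to compound for 1 hr at 37C, then stained 30 min with a potentiometric dye. Ratio of red aggregate (590nm) to green monomer (535nm) fluorescence reports membrane potential; collapse shifts signal toward green.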

[6] = qHTS assay for small molecule disruptors of the mitochondrial membrane potential - 5 hr assay (AID 651755; calls by dose curve; also: nearly all actives have a fitted effect of over 40% in size)
How it was run: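 HepG2, 2,000 cells/well, overnight attach; cpd or DMSO 5 hr, 37C/5% CO2; Mito-MPS 30 min 37C; fluor 490/535 + 540/590 nm.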

[7] = molecular target: Tumor necrosis factor (Homo sapiens) (UniProt P01375); assay: qHTS assay to identify small molecules that stimulate Tumor Necrosis Factor-alpha (TNF-alpha) secretion (AID 651757; active = well fitted curve in the direction sought with a large enough effect in the signal ratio; the % refers to the signal ratio)
How it was run: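 THP-1 cells (3000/well) exposed to compounds 17 hrs at 37 C. Secreted TNF-alpha detected by HTRF with cryptate- and XL665-labeled anti-TNF-alpha antibodies after 3 hr at room temperature.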

[8] = qHTS assay for environmental chemicals that activate the Aryl hydrocarbon Receptor (AhR) signaling pathway (AID 651777); details: 1A2-DRE human hepatoma cells, luciferase, 24 h; stronger effect = higher value; also: nearly all actives have a fitted effect of over 15% in size
How it was run: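 Measured luciferase activity, read 30 min after One-Glo addition at room temperature, from human hepatoma cells bearing a dioxin response element–CYP1A2 promoter reporter and exposed to compound for 24 hr at 37 C.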

[9] = molecular target: Peroxisome proliferator-activated receptor alpha (Homo sapiens) (UniProt Q07869); assay: qHTS assay for small molecule agonists of the peroxisome proliferator-activated receptor alpha (PPARalpha) signaling pathway (AID 651778); details: PathHunter PPARalpha complementation, chemiluminescence, 6 h; stronger effect = higher value
How it was run: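 Chemiluminescence from complemented enzyme reported PPARalpha activation in cells after 6 hr of compound treatment at 37 C. The detection reagent was incubated for 60 min at room temperature, and compounds were scored as agonists.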

[10] = molecular target: Nuclear receptor ROR-gamma (Homo sapiens) (UniProt P51449); assay: qHTS assay for small molecule antagonists of the retinoid-related orphan receptor gamma (ROR-gamma) signaling pathway (AID 651802);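 also: luciferase reporter luminescence driven by ROR response element; nearly all actives have a fitted effect of over 60% in size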
How it was run: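 CHO cells with TET-inducible ROR-gamma and RORE-luciferase reporter, dosed then doxycycline-induced. After 16 h at 37C, One-Glo luminescence read; decreased signal indicates antagonism.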

[11] = Cytotoxicity counterscreen for NFkB agonists and antagonists (AID 624476); also: potency is read from the fitted curve at half-maximal effect
[12] = qHTS Assay for Identification of Small Molecule Agonists for NFkB Signaling Pathway. (AID 624478)
How it was run: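 NFkB-bla ME-180 cells carry a beta-lactamase reporter. They received compound plus TNF alpha at 10 pM final (its EC50) for 5 h at 37 C. Reporter activity was read as 460/530 nm emission ratio after 2 h LiveBLAzer substrate loading.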

[13] = qHTS Assay for Identification of Small Molecule Antagonists for NFkB Signaling Pathway. (AID 624479; calls by dose curve;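 also: pathway stimulated with TNF alpha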; also: potency is read from the fitted curve at half-maximal effect)
[14] = Cell Proliferation Assay against the TMD8 Cell Line (AID 651645); details: TMD8 DLBCL cell line proliferation/viability; at 46.1 µM (top of the series) unless noted;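 also: cells exposed to compound for 48 h before reading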
How it was run: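 Cell viability of the ABC DLBCL line TMD8 is measured by CellTiter-Glo luminescence following a 48-hour incubation with compound. Percent activity uses DMSO as 100% and 9.2 uM bortezomib (final) as 0%.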

[15] = Cell Proliferation Assay against the HBL1 Cell Line (AID 651646); details: HBL1 DLBCL cells; at 46.1 µM (top of the series) unless noted;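 also: cells exposed to compound for 48 h before reading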
How it was run: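 Luminescent ATP read-out (CellTiter-Glo) after 48 h compound exposure of HBL1 cells at 37 °C; percent activity was scaled between DMSO as 100% and 9.2 uM bortezomib (final) as 0%.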

[16] = Cell Proliferation Assay against the TMD8 Cell Line (Caspase readout at 8 hrs) (AID 651713)
How it was run: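 TMD8 cells in RPMI plus 5% FBS were treated with compound for 8 h at 37C. Caspase 3/7 activation was read by Caspase-Glo luminescence. Percent activity was scaled from DMSO (0%) to 9.2 uM bortezomib final (100%).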

[17] = Cell Proliferation Assay against the TMD8 Cell Line (Caspase readout at 16 hrs) (AID 651712)
How it was run: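 Apoptotic response of TMD8 cells was judged from caspase 3/7 activation following a 16 hour compound incubation at 37 °C. Luminescent signal was converted to percent activity, with DMSO set as 0% and 9.2 uM final bortezomib as 100%.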

[18] = molecular target: Tyrosine-protein kinase Yes (Homo sapiens) (UniProt P07947); assay: qHTS for small molecule inhibitors of Yes1 kinase: Primary Screen (AID 686947); also: nearly all actives have a fitted effect of over 60% in size
How it was run: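 Yes1 (4 nM) preincubated 20 min with compound, then 60 min room-temperature reaction with 0.1 mM ATP and 0.3 mg/mL poly(E4Y) in pH 7.5 Tris, 10 mM MgCl2. ADP measured by ADP-Glo luminescence, normalised to enzyme/no-enzyme controls.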

Chain of Peroxisome proliferator-activated receptor alpha (Homo sapiens) (Q07869 whole entry, looked up): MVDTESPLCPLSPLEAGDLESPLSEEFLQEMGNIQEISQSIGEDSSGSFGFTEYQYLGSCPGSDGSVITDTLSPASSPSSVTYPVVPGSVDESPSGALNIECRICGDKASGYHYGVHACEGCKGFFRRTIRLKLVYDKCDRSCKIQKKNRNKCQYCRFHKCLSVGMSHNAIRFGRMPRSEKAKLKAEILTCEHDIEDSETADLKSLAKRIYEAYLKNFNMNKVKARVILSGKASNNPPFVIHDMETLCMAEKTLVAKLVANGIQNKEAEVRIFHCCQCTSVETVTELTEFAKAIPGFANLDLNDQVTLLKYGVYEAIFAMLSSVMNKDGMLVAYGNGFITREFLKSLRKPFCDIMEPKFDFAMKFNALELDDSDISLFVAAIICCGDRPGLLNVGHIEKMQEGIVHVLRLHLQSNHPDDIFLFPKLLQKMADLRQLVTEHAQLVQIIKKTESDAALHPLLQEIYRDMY
Chain of Nuclear receptor ROR-gamma (Homo sapiens) (P51449 whole entry, looked up): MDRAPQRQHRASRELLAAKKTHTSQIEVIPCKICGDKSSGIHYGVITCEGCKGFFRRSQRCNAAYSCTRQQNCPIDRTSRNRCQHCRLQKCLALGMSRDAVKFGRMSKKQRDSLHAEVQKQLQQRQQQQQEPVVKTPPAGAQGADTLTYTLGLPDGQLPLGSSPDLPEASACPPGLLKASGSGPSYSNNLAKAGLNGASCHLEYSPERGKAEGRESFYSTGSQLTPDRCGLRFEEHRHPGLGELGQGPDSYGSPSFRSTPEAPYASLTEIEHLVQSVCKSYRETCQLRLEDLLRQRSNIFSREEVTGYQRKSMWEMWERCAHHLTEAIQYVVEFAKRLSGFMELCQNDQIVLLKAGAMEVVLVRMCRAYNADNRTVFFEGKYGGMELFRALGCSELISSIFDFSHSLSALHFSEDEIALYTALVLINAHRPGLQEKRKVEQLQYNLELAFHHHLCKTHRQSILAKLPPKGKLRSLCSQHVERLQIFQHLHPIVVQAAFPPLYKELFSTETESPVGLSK
Chain of Tumor necrosis factor (Homo sapiens) (P01375 whole entry, looked up): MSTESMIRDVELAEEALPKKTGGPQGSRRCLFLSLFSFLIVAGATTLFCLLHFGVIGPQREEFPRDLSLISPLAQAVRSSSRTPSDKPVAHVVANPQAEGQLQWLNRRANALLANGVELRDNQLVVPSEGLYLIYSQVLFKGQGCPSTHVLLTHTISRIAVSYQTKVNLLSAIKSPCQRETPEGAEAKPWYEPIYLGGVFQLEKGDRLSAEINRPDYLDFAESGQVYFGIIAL
Chain of Tyrosine-protein kinase Yes (Homo sapiens) (P07947 whole entry, looked up): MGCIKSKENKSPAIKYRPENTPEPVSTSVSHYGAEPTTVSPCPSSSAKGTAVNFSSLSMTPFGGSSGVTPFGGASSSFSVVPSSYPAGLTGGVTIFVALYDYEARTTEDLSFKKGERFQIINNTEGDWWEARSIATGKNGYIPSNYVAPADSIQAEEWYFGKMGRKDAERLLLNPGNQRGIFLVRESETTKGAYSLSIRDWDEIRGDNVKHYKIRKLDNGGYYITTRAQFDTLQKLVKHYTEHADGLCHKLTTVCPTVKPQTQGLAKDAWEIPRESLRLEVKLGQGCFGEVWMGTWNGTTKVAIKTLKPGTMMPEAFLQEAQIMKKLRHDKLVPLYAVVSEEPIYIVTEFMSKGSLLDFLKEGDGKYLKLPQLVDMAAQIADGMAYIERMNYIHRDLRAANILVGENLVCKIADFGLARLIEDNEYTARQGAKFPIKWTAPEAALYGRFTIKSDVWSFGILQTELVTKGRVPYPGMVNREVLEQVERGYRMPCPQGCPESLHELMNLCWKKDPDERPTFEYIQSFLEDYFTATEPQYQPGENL

With `CC(=O)Oc1ccccc1C(=O)O` as the compound, how does the outcome [1] read?
The outcome was “inactive”.

What about the Potency [2] of the same compound?
The Potency was “inactive”.

What about the activation [3] of the same compound?
Its activation is -2.89% (inactive) and -7.19% (inactive) and 1.5% (inactive).

What about the activation [4] of the same compound?
The activation was -1.39% (inactive) and 0.118% (inactive) and -2.43% (inactive).

And the outcome [5]?
The outcome was “inactive”.

And the outcome [6]?
The outcome was “inactive”.

What about the outcome [7] of the same compound?
Its outcome is “inactive”.

And the activation [8]?
The activation was 0.977% (inactive) and -1.01% (inactive) and -0.15% (inactive).

What about the max response [9] of the same compound?
The max response was -3.17% (inactive) and 6.24% (inactive) and -1.09% (inactive).

What about the outcome [10] of the same compound?
The outcome was “inactive”.

What does the source list for `CC(C)(Sc1ccc(CCN(CCCCC2CCCCC2)C(=O)NC2CCCCC2)cc1)C(=O)O`?
outcome [1]: inactive; Potency [11]: 23.5 µM (active); outcome [12]: inactive; Potency [13]: 21.1 µM (active); viability (% of control) [14]: 92.1%; viability, percent of control [15]: 13.8%; Potency [16]: inactive; activation [4]: 7.6% (inactive); activation [8]: 0.388% (inactive)

What does the source list for `Cc1cc(Nc2nc(N[C@@H](C)c3ncc(F)cn3)ncc2Cl)n[nH]1`?
Potency [11]: inactive; outcome [12]: inactive; Potency [13]: inactive; viability (% of control) [14]: 105%; viability, percent of control [15]: 138%; Potency [17]: inactive; Potency [16]: inactive

For `CCOc1cc(C(=O)Nc2ccc(Cl)c(-c3nc4ccccc4[nH]3)c2)cc(OCC)c1OCC`, which Potency [11] is on record?
The Potency was “inactive”.

And the outcome [12]?
The outcome was “inactive”.

And the Potency [13]?
The Potency was “inactive”.

What about the viability (% of control) [14] of the same compound?
The viability (% of control) was 69.8%.

And the viability, percent of control [15]?
The viability, percent of control was 85.2%.

What about the Potency [17] of the same compound?
Its Potency is “inactive”.

And the Potency [16]?
The Potency was “inactive”.

And the Potency [18]?
The Potency was “inactive”.

Which results are given for `C[C@@H]1C[C@H]2[C@@H]3CCC4=CC(=O)C=C[C@]4(C)C3(F)[C@@H](O)C[C@]2(C)[C@@]1(O)C(=O)CO` (stereo partly specified)?
Potency [11]: inactive; outcome [12]: inactive; Potency [13]: inactive; viability (% of control) [14]: 40.7%; viability, percent of control [15]: 28.2%; Potency [17]: inactive

What does the source list for `NC(=O)c1ccc(-c2nc(-c3ccc4c(c3)OCO4)c(-c3ccccn3)[nH]2)cc1`?
Potency [11]: inactive; outcome [12]: inactive; Potency [13]: inactive; viability (% of control) [14]: 92.5%; viability, percent of control [15]: 121%; Potency [17]: inactive; Potency [16]: inactive

For `CNC(=O)c1ccccc1Sc1ccc2c(/C=C/c3ccccn3)n[nH]c2c1`, which Potency [11] is on record?
Its Potency is “inactive”.

And the outcome [12]?
Its outcome is “inactive”.

And the Potency [13]?
The Potency was “inactive”.

What about the viability (% of control) [14] of the same compound?
The viability (% of control) was 23.8%.

What about the viability, percent of control [15] of the same compound?
The viability, percent of control was 56.4%.

And the Potency [17]?
The Potency was “inactive”.

Which Potency [11] does the source give for `N#CC[C@H](C1CCCC1)n1cc(-c2ncnc3[nH]ccc23)cn1` here?
Its Potency is “inactive”.

What about the outcome [12] of the same compound?
The outcome was “inactive”.

And the Potency [13]?
Its Potency is 16.8 µM (active).

And the viability (% of control) [14]?
Its viability (% of control) is 33.1%.

What about the viability, percent of control [15] of the same compound?
Its viability, percent of control is 65.7%.

What about the Potency [17] of the same compound?
The Potency was “inactive”.

Which Potency [11] does the source give for `O=C(c1cc(Cc2n[nH]c(=O)c3ccccc23)ccc1F)N1CCN(C(=O)C2CC2)CC1` here?
The Potency was “inactive”.

What about the outcome [12] of the same compound?
Its outcome is “inactive”.

What about the Potency [13] of the same compound?
Its Potency is “inactive”.

And the viability (% of control) [14]?
Its viability (% of control) is 58.9%.

What about the viability, percent of control [15] of the same compound?
Its viability, percent of control is 64.8%.

And the Potency [16]?
The Potency was “inactive”.

For `Cc1cnc(Nc2ccc(OCCN3CCCC3)cc2)nc1Nc1cccc(S(=O)(=O)NC(C)(C)C)c1`, which Potency [11] is on record?
The Potency was “inactive”.

And the outcome [12]?
Its outcome is “inactive”.

What about the Potency [13] of the same compound?
The Potency was “inactive”.

And the viability (% of control) [14]?
Its viability (% of control) is 90.7%.

What about the viability, percent of control [15] of the same compound?
Its viability, percent of control is 65.3%.

What about the Potency [16] of the same compound?
The Potency was “inactive”.
